Screen size: about 5,500 compounds; about 2,000 (36%) were called active. Inconclusive results (about 18%) are left out. No stated cut-off is given here; in the data, active means normalized growth mostly below about 0.91 (no sharp cut-off); inconclusive means no clear call, values can overlap the other calls; inactive means mostly above about 0.92. The list shows a part of the results.
Assay: chemical genetic growth profiling, strain panel (AID 1159580);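 further: tested at 20 µM; growth read once vehicle control cultures reached saturation at 30 °C; 1 = growth at the plate median or of vehicle wells; lower values mean less growth of the strain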
Conditions: growth OD

Measured: normalized growth

CC1[C@H](C)OC(=O)CC(O)CC(O)CC(O)CCC(O)C(O)C[C@]2(O)CC(O)C(C(=O)O)C(CC(OC3O[C@H](C)[C@@H](O)[C@H](N)[C@@H]3O)/C=C/C=C/C=C/C=C/CC/C=C/C=C/[C@H](C)[C@H]1O)O2 (stereo partly specified)
inactive: S. cerevisiae deletion strains, locus YKL160W, strain elf1, active compounds read low 0.952 | S. cerevisiae deletion strains, locus YKR091W, strain srl3, active compounds read low 0.986 | S. cerevisiae deletion strains, locus YLR320W, strain mms22, active compounds read low 1 | S. cerevisiae deletion strains, locus YMR205C, strain PFK2, active compounds read low 0.916 | S. cerevisiae deletion strains, locus YNR049C, strain mso1, active compounds read low 0.951 | S. cerevisiae deletion strains, locus YOL012C, strain htz1 0.206 | S. cerevisiae deletion strains, locus YOR070C, strain gyp1, active compounds read low 0.95 | S. cerevisiae deletion strains, locus YOR270C, strain vph1, active compounds read low 0.837 | S. cerevisiae deletion strains, locus YOR290C, strain snf2, active compounds read low 1.01 | S. cerevisiae deletion strains, locus YPL240C, strain hsp82, active compounds read low 0.943
active: S. cerevisiae deletion strains, locus YKL009W, strain mrt4, active compounds read low 0.0887 | S. cerevisiae deletion strains, locus YKL068W, active compounds read low 0.0555 | S. cerevisiae deletion strains, locus YKL085W, strain MDH1 (second series), active compounds read low 0.0538 | S. cerevisiae deletion strains, locus YKL085W, strain MDH1, active compounds read low 0.0538 | S. cerevisiae deletion strains, locus YKL190W, strain CNB1, active compounds read low 0.193 | S. cerevisiae deletion strains, locus YKR001C, strain vps1, active compounds read low 0.0857 | S. cerevisiae deletion strains, locus YKR026C, strain gcn3, active compounds read low 0.0734 | S. cerevisiae deletion strains, locus YLL001W, strain dnm1, active compounds read low 0.759 | S. cerevisiae deletion strains, locus YLL026W, active compounds read low 0.446 | S. cerevisiae deletion strains, locus YLL041C, strain sdh2, active compounds read low 0.913 | S. cerevisiae deletion strains, locus YLR027C, strain aat2, active compounds read low 0.633 | S. cerevisiae deletion strains, locus YLR039C, strain RIC1, active compounds read low 0.0871 | S. cerevisiae deletion strains, locus YLR058C, strain SHM2, active compounds read low 0.374 | S. cerevisiae deletion strains, locus YLR102C, strain apc9, active compounds read low 0.283 | S. cerevisiae deletion strains, locus YLR113W, strain HOG1, active compounds read low 0.124 | S. cerevisiae deletion strains, locus YLR221C, strain rsa3, active compounds read low 0.36 | S. cerevisiae deletion strains, locus YLR258W, strain gsy2, active compounds read low 0.857 | S. cerevisiae deletion strains, locus YLR262C, strain YPT6 (second series), active compounds read low 0.799 | S. cerevisiae deletion strains, locus YLR262C, strain YPT6, active compounds read low 0.0948 | S. cerevisiae deletion strains, locus YLR268W, strain sec22, active compounds read low 0.119 | S. cerevisiae deletion strains, locus YLR330W, strain CHS5, active compounds read low 0.176 | S. cerevisiae deletion strains, locus YLR342W, strain FKS1 (second series), active compounds read low 0.126 | S. cerevisiae deletion strains, locus YLR342W, strain FKS1, active compounds read low 0.376 | S. cerevisiae deletion strains, locus YLR357W, strain rsc2, active compounds read low 0.123 | S. cerevisiae deletion strains, locus YLR370C, strain arc18, active compounds read low 0.0729 | S. cerevisiae deletion strains, locus YLR371W, strain rom2, active compounds read low 0.112 | S. cerevisiae deletion strains, locus YLR384C, strain iki3, active compounds read low 0.907 | S. cerevisiae deletion strains, locus YLR418C, strain cdc73, active compounds read low 0.202 | S. cerevisiae deletion strains, locus YML016C, strain PPZ1, active compounds read low 0.841 | S. cerevisiae deletion strains, locus YML032C, strain rad52, active compounds read low 0.333 | S. cerevisiae deletion strains, locus YML120C, strain ndi1, active compounds read low 0.0634 | S. cerevisiae deletion strains, locus YML124C, strain tub3, active compounds read low 0.103 | S. cerevisiae deletion strains, locus YMR058W, strain fet3, active compounds read low 0.318 | S. cerevisiae deletion strains, locus YMR078C, strain ctf18, active compounds read low 0.612 | S. cerevisiae deletion strains, locus YMR125W, strain sto1, active compounds read low 0.112 | S. cerevisiae deletion strains, locus YMR129W, active compounds read low 0.0795 | S. cerevisiae deletion strains, locus YMR223W, strain ubp8, active compounds read low 0.0876 | S. cerevisiae deletion strains, locus YMR231W, strain pep5, active compounds read low 0.839 | S. cerevisiae deletion strains, locus YMR263W, strain SAP30, active compounds read low 0.0585 | S. cerevisiae deletion strains, locus YMR307W, strain GAS1, active compounds read low 0.103 | S. cerevisiae deletion strains, locus YNL067W, strain RPL9B, active compounds read low 0.0572 | S. cerevisiae deletion strains, locus YNL071W, strain lat1, active compounds read low 0.885 | S. cerevisiae deletion strains, locus YNL128W, strain TEP1, active compounds read low 0.0617 | S. cerevisiae deletion strains, locus YNL153C, strain GIM3, active compounds read low 0.0492 | S. cerevisiae deletion strains, locus YNL183C, strain NPR1, active compounds read low 0.00104 | S. cerevisiae deletion strains, locus YNL209W, strain ssb2, active compounds read low 0.816 | S. cerevisiae deletion strains, locus YNL233W, strain BNI4, active compounds read low 0.135 | S. cerevisiae deletion strains, locus YNL248C, strain rpa49, active compounds read low 0.104 | S. cerevisiae deletion strains, locus YNL250W, strain rad50, active compounds read low 0.0643 | S. cerevisiae deletion strains, locus YNL271C, strain bni1, active compounds read low 0.0657 | S. cerevisiae deletion strains, locus YNL298W, strain CLA4, active compounds read low 0.0613 | S. cerevisiae deletion strains, locus YNL307C, strain MCK1, active compounds read low 0.0855 | S. cerevisiae deletion strains, locus YNL322C, strain KRE1 (second series), active compounds read low 0.695 | S. cerevisiae deletion strains, locus YNL322C, strain KRE1, active compounds read low 0.0469 | S. cerevisiae deletion strains, locus YNR052C, strain pop2, active compounds read low 0.0638 | S. cerevisiae deletion strains, locus YOL006C, strain TOP1, active compounds read low 0.276 | S. cerevisiae deletion strains, locus YOL147C, strain pex11, active compounds read low 0.111 | S. cerevisiae deletion strains, locus YOR001W, strain rrp6, active compounds read low 0.102 | S. cerevisiae deletion strains, locus YOR061W, strain CKA2, active compounds read low 0.41 | S. cerevisiae deletion strains, locus YOR069W, strain VPS5, active compounds read low 0.156 | S. cerevisiae deletion strains, locus YOR080W, strain dia2, active compounds read low 0.826 | S. cerevisiae deletion strains, locus YOR083W, strain WHI5, active compounds read low 0.798 | S. cerevisiae deletion strains, locus YOR106W, strain vam3, active compounds read low 0.284 | S. cerevisiae deletion strains, locus YOR136W, strain idh2, active compounds read low 0.221 | S. cerevisiae deletion strains, locus YOR144C, strain elg1, active compounds read low 0.123 | S. cerevisiae deletion strains, locus YOR184W, strain ser1, active compounds read low 0.0785 | S. cerevisiae deletion strains, locus YOR231W, strain MKK1, active compounds read low 0.105 | S. cerevisiae deletion strains, locus YOR265W, strain rbl2, active compounds read low 0.887 | S. cerevisiae deletion strains, locus YOR316C, strain cot1, active compounds read low 0.236 | S. cerevisiae deletion strains, locus YPL051W, strain arl3, active compounds read low 0.885 | S. cerevisiae deletion strains, locus YPL055C, strain LGE1, active compounds read low 0.0909 | S. cerevisiae deletion strains, locus YPL078C, strain atp4, active compounds read low 0.757 | S. cerevisiae deletion strains, locus YPL106C, strain sse1, active compounds read low 0.229 | S. cerevisiae deletion strains, locus YPL241C, strain CIN2, active compounds read low 0.182 | S. cerevisiae deletion strains, locus YPL256C, strain CLN2, active compounds read low 0.116 | S. cerevisiae deletion strains, locus YPR119W, strain clb2, active compounds read low 0.271 | S. cerevisiae deletion strains, locus YPR141C, strain kar3, active compounds read low 0.0655 | S. cerevisiae deletion strains, locus YPR163C, strain tif3, active compounds read low 0.152 | S. cerevisiae deletion strains, locus YPR167C, strain met16, active compounds read low 0.0932 | S. cerevisiae deletion strains, strain wtn01, active compounds read low 0.0877 | S. cerevisiae strains, strain wild type, active compounds read low 0.0547

Source: PubChem BioAssay AID1159580 (chemical genetic matrix, 2015)
